From PubChem BioAssay (NCATS) come the findings set out here.

Records with an inconclusive call do not appear. Activity calls are given as the source filed them. Unless noted, the call rests on the fitted dose curve.

For experiment [1], the target named is Bile acid receptor (Homo sapiens) (UniProt Q96RI1). Description: qHTS assay for small molecule agonists of farnesoid X receptor signaling (AID 588527).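 Further: series mostly up to about 77 µM; 0% = vehicle basal and 100% = reference agonist.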 To be noted: HEK293T FXR-UAS-bla, beta-lactamase ratio, 16 h; activation: stronger effect = higher value. Summed up:
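FXR-UAS-bla HEK293T, 10% dialyzed FBS; cpds up to 92 uM titration, 16 h 37 C; CCF4 dye 2 h RT; fluorescence. Normalized to chenodeoxycholic acid 100 uM (100%) and DMSO (0%); Hill fit gives EC50, efficacy.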

Experiment [2] deals with Glucocorticoid receptor (Homo sapiens) (UniProt P04150). Briefly: qHTS assay for small molecule agonists of glucocorticoid receptor signaling (AID 588532; active means well fitted curve in the direction sought with a large enough effect in the signal ratio, with a control signal flat; the % refers to the signal ratio;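 further: 100% = dexamethasone at 0.1 µM and 0% = DMSO only wells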). To be noted: HeLa MMTV-bla, beta-lactamase ratio, agonist, 18 h; activation: stronger effect = higher value, percent of dexamethasone control, DMSO zero. Summed up:
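MMTV-bla HeLa, beta-lactamase reporter; medium with 1% charcoal/dextran-stripped FBS; cpds up to 92 uM, 18 h, 37 C; CCF4 readout 460/530 nm; Hill fit → EC50, efficacy vs 0.1 uM dexamethasone = 100%.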
On the technique in general: Quantitative high-throughput screening tests each substance at several concentrations.

Experiment [3] has the same target. Briefly: qHTS assay for small molecule antagonists of glucocorticoid receptor signaling (AID 588533; active means well fitted inhibition curve with a large enough effect in the signal ratio, with a control signal flat, not every such curve was filed as active; the % refers to the signal ratio;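 further: cells stimulated with 2 nM dexamethasone as agonist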; further: potency means the concentration at half of the fitted maximal effect). Summed up: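 Antagonist-mode qHTS: compound titrations added to GRE-bla HeLa cells, then dexamethasone 2 nM final; 18 h, 37 C. CCF4 FRET fluorescence normalized to dexamethasone and DMSO; IC50 from Hill fit.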
Experiment [4] has as its target Peroxisome proliferator-activated receptor delta (Homo sapiens) (UniProt Q03181). Description: qHTS assay for small molecule agonists of peroxisome proliferator-activated receptor delta signaling (AID 588534).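 Further: 0% = DMSO basal wells and 100% = positive control agonist at 10 µM.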 Summed up: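 Reporter cells were plated and held 5 hrs at 37 C before compounds were added. After 18 hrs at 37 C, CCF4 dye was loaded for 2 hrs at RT and fluorescence measured.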

The nature of experiment [5]: qHTS assay for small molecule antagonists of peroxisome proliferator-activated receptor delta signaling (AID 588535; active means well fitted inhibition curve with a large enough effect in the signal ratio, with a control signal flat, not every such curve was filed as active; the % refers to the signal ratio; further: potency means the concentration at half of the fitted maximal effect;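 on max response: cells co-treated with a PPAR-delta agonist as stimulator during compound exposure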). To be noted: HEK293T PPARd-UAS-bla, beta-lactamase FRET ratio, 18 h; 460 nm channel. Summed up:
(§1)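 GeneBLAzer PPAR-delta-UAS-bla HEK293T cells in medium with 2% charcoal/dextran FBS were preincubated 5 hrs at 37 C, then given compounds, incubated 18 hrs at 37 C, and read by CCF4 beta-lactamase fluorescence; IC50 from Hill fits.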

Experiment [6] addresses Peroxisome proliferator-activated receptor delta (Homo sapiens) (UniProt Q03181). The experiment is described as above. Summed up: as §1
For experiment [7], the target named is Peroxisome proliferator-activated receptor gamma (Homo sapiens) (UniProt P37231). Description: qHTS assay for small molecule agonists of peroxisome proliferator-activated receptor gamma signaling (AID 588536; active means well fitted curve in the direction sought with a large enough effect in the signal ratio, with a control signal flat, not every such curve was filed as active; the % refers to the signal ratio;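 further: 0% = DMSO basal wells and 100% = rosiglitazone at 2 µM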). An outline of the steps:
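PPAR-gamma-UAS-bla HEK293 cells in medium with 1% charcoal/dextran-treated FBS were exposed to compounds for 16 h at 37 C. Beta-lactamase activity was read with CCF4 substrate (405 nm excitation, 460/530 nm emission).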

For experiment [8] the target is unchanged. Briefly: qHTS assay for small molecule antagonists of peroxisome proliferator-activated receptor gamma signaling (AID 588537; active means well fitted inhibition curve with a large enough effect in the signal ratio, with a control signal flat, not every such curve was filed as active; the % refers to the signal ratio;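 further: reporter cells co-stimulated with 50 nM rosiglitazone agonist during compound treatment; % of control where 0% means no effect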). An outline of the steps: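 PPAR-gamma-UAS-bla HEK293 cells (3000/well, 1% charcoal/dextran-stripped FBS) were preincubated 6-6.5 h at 37 C, given titrated compounds, then stimulated with 50 nM rosiglitazone for 16 h. Beta-lactamase activity was read with CCF4 dye; IC50 came from Hill fits.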

The target in experiment [9] is Vitamin D3 receptor (Homo sapiens) (UniProt P11473). Description: qHTS assay for small molecule antagonists of vitamin D receptor signaling (AID 588541).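 Further: receptor activated by calcitriol during compound treatment; series mostly up to about 77 µM; on the % scale 0 is the no-effect control and ±100 the full control effect.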 An outline of the steps:
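VDR-UAS-bla HEK293T cells (2000/well, 2% charcoal-stripped FBS) were treated with titrated compounds plus 1-alpha,25-dihydroxyvitamin D3 (50 nM or 3 nM final) for 16 h at 37 C. CCF4 beta-lactamase fluorescence was read; Hill fits gave IC50.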

Experiment [10] shares this target. Briefly: qHTS assay for small molecule agonists of vitamin D receptor signaling (AID 588543).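 Further: 0% = DMSO basal and 100% = reference agonist control.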 Summed up:
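β-lactamase reporter, VDR-UAS-bla HEK293T, agonist mode. Cells plated 5 h at 37 °C, compound titration 16 h at 37 °C, CCF4 dye 2 h RT, ratio 460/530 nm. Hill fit → EC50, efficacy vs 50 nM 1α,25-(OH)2D3.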

Experiment [11] can be described thus: qHTS assay for small molecule agonists of retinoid X receptor alpha signaling (AID 588544).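 On activation: 0% = DMSO basal wells and 100% = reference agonist.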 As to conditions: HEK293T RXRa-UAS-bla, beta-lactamase reporter, 18 h; 530 nm emission.
The target in experiment [12] is Retinoic acid receptor RXR-alpha (Homo sapiens) (UniProt P19793). Described as above.
For experiment [13], the target named is Thyroid hormone receptor beta (Homo sapiens) (UniProt P10828). Briefly: qHTS assay for small molecule agonists of thyroid hormone receptor beta signaling (AID 588545). Summed up: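 Agonist-mode beta-lactamase reporter assay, HEK 293 cells, 2% charcoal/dextran FBS; cells plated 4 hrs, compound 18 hrs at 37 C, CCF4 2 hrs RT. Normalized to 10 nM T3 (100%) and DMSO (0%); Hill fit gives EC50, efficacy.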

Experiment [14] is described as follows: qHTS assay for small molecule antagonists of retinoid X receptor alpha signaling (AID 588546; active means well fitted inhibition curve with a large enough effect in the signal ratio, with a control signal flat, not every such curve was filed as active; the % refers to the signal ratio; further: potency means the concentration at half of the fitted maximal effect). To be noted: HEK293T RXRa-UAS-bla, beta-lactamase ratio, antagonist mode; measured here: W530 green channel, cytotoxicity proxy. An outline of the steps: (§2)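 Beta-lactamase reporter inhibition, read as CCF4 fluorescence ratio (ex 405, em 460/530 nm) after 2 h at RT. HEK293T UAS-bla cells, 2500/well, were stimulated with 9-cis-RA at 500 or 100 nM final alongside test compound for 18 h at 37 C.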

In experiment [15] the target is Thyroid hormone receptor beta (Homo sapiens) (UniProt P10828). Briefly: qHTS assay for small molecule antagonists of thyroid hormone receptor beta signaling (AID 588547; active means well fitted inhibition curve with a large enough effect in the signal ratio, with a control signal flat, not every such curve was filed as active; the % refers to the signal ratio;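 further: cells stimulated with 0.4 nM T3 agonist during compound exposure; series mostly up to about 77 µM; on the % scale 0 is the no-effect control and ±100 the full control effect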). As to conditions: TR-UAS-bla HEK293, beta-lactamase ratio, antagonist mode, 18 h. An outline of the steps: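 TR-UAS-bla GripTite HEK293 cells in 2% charcoal/dextran FBS medium were preincubated 4 h at 37 C, given compound (0.59 nM to 92 uM) plus 0.4 nM T3 (final) for 18 h, then CCF4 for 2 h at RT; Hill fit gave IC50.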

A short description of experiment [16]: qHTS assay for small molecule agonists of the antioxidant response element (ARE) signaling pathway (AID 651741; active means well fitted activation curve with a large enough effect in the signal ratio; the % refers to the signal ratio; further: potency means the concentration at half of the fitted maximal effect; on activation: % of control where 0% means no effect). An outline of the steps: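 ARE-bla HepG2 cells (beta-lactamase reporter under ARE control) were plated at 2,000 cells/well, preincubated 5 h at 37 C/5% CO2, then treated with DMSO-dissolved compounds for 16 h at 37 C; LiveBLAzer B/G FRET substrate added, fluorescence read after 2 h at room temperature.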

The nature of experiment [17]: qHTS assay for small molecule activators of the p53 signaling pathway (AID 651743; active means well fitted activation curve with a large enough effect in the signal ratio, not every such curve was filed as active; the % refers to the signal ratio; further: series mostly up to about 92 µM; % of control where 0% means no effect). To be noted: HCT-116 p53RE-bla, beta-lactamase FRET ratio, 16 h; activation: stronger effect = higher value. An outline of the steps:
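p53RE-bla HCT-116 cells with a stably integrated beta-lactamase reporter under p53 response elements were plated, rested 5 hours at 37 C/5% CO2, then exposed to compounds in DMSO for 16 hours at 37 C. LiveBLAzer B/G FRET substrate was read after 2 hours at room temperature.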

A short description of experiment [18]: qHTS assay for environmental chemicals that activate the Aryl hydrocarbon Receptor (AhR) signaling pathway (AID 651777; active means well fitted curve in the direction sought with a large enough effect; an effect the other way counts as inactive or inconclusive; further: % of control where 0% means no effect; nearly all actives have a fitted effect of over 15% in size). To be noted: 1A2-DRE human hepatoma cells, luciferase, 24 h; activation: stronger effect = higher value. An outline of the steps: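 Concentration–response screening used 1,200 1A2-DRE cells per well, 24 hr compound exposure (37 C, 5% CO2), and One-Glo luminescence as the AhR-driven CYP1A2 reporter signal.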

In experiment [19] the target is Peroxisome proliferator-activated receptor alpha (Homo sapiens) (UniProt Q07869). Briefly: qHTS assay for small molecule agonists of the peroxisome proliferator-activated receptor alpha (PPARalpha) signaling pathway (AID 651778; active means well fitted curve in the direction sought with a large enough effect; an effect the other way counts as inactive or inconclusive; further: % of control where 0% means no effect). As to conditions: PathHunter PPARalpha complementation, chemiluminescence, 6 h; max response: stronger effect = higher value. An outline of the steps: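 Cells plated at 2,000/well and held overnight at 37 C, 5% CO2, then compound added by pin tool for 6 hr; after PathHunter detection reagent and 60 min at room temperature, chemiluminescence from enzyme complementation was read.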

Experiment [20] in a line: qHTS assay for small molecule agonists of the antioxidant response element (ARE) signaling pathway measured by Nrf2-dependant transcriptional activity (AID 720636; active means well fitted curve in the direction sought with a large enough effect in the repeat runs; an effect the other way counts as inactive or inconclusive; further: % of control where 0% means no effect). Summed up:
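Attachment 6 hr at 37 C, then compound versus DMSO vehicle for 16 hr in ARE-luc HepG2 cells (1% dialyzed FBS); luminescence recorded 30 min after ONE-Glo addition at room temperature.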

A short description of experiment [21]: qHTS assay for small molecule agonists of the antioxidant response element (ARE) signaling pathway measured by Nrf2-dependant transcriptional activity - cell viability counter screen (AID 720653; active means well fitted curve in the direction sought with a large enough effect in the repeat runs; an effect the other way counts as inactive or inconclusive; further: on the % scale 0 is the no-effect control and ±100 the full control effect). To be noted: ARE-bla HepG2 viability, CellTiter-Glo ATP luminescence, 16 h; max response: stronger effect = lower value. Summed up:
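ARE-bla HepG2 cells (2,000/well) rested 5 hrs at 37C/5% CO2, then exposed to compounds in DMSO for 16 hrs. Viability was read in the same wells as intracellular ATP by luminescence, 30 min at room temperature after reagent addition.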

Experiment [22] in a line: qHTS assay for cell viability of HEK293 cells (AID 743288; active means well fitted curve in the direction sought with a large enough effect; an effect the other way counts as inactive or inconclusive; further: nearly all actives have a fitted effect of over 50% in size; further: potency means the concentration at half of the fitted maximal effect). As to conditions: ATP luminescence (CellTiter-Glo), 18 h; max response: stronger effect = lower value. An outline of the steps:
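Environmental chemicals tested in qHTS format against parental HEK293 cells; 18 h treatment, 37 C; read-out ATP luminescence (CellTiter-Glo), 30 min RT development.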

The nature of experiment [23]: qHTS assay for cell viability of the p53RE-bla HCT-116 cell line (AID 743292; active means well fitted curve in the direction sought with a large enough effect; an effect the other way counts as inactive or inconclusive; further: on the % scale 0 is the no-effect control and ±100 the full control effect; nearly all actives have a fitted effect of over 55% in size). Summed up: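 Compound-exposed HCT-116 (p53RE-bla) cells, 4,000 per well, were kept 16 h at 37 C following a 5 h preincubation. Cell number was estimated from total ATP by CellTiter-Glo luminescence read after 30 min at room temperature.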
Experiment [24] deals with Nuclear receptor subfamily 1 group I member 2 (Rattus norvegicus) (UniProt Q9R1A7). Briefly: qHTS assay for small molecule activators of the rat pregnane X receptor (rPXR) signaling pathway (AID 651751; call rule not given here; further: 0% is about no effect). To be noted: rPXR reporter cells, luciferase (One-Glo), 24 h.
Experiment [25] is described as follows: qHTS assay for small molecule activators of the human pregnane X receptor (PXR) signaling pathway (AID 720659; call rule not given here; further: 0% is about no effect).
Experiment [26] has as its target Retinoic acid receptor RXR-alpha (Homo sapiens) (UniProt P19793). Description: qHTS assay for small molecule antagonists of retinoid X receptor alpha signaling (AID 588546). Further: potency means the concentration at half of the fitted maximal effect.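 On max response: cells stimulated with 9-cis-retinoic acid as agonist; on the % scale 0 is the no-effect control and ±100 the full control effect.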 To be noted: HEK293T RXRa-UAS-bla, beta-lactamase ratio, antagonist mode. An outline of the steps: as §2
Experiment [27] is described as follows: qHTS assay for small molecule activators of the nuclear factor-kappa B (NF-kB) signaling pathway (AID 651749; active means well fitted activation curve with a large enough effect in the signal ratio; the % refers to the signal ratio; further: series mostly up to about 77 µM; % of control where 0% means no effect). As to conditions: NF-kB-bla ME-180 cells, beta-lactamase FRET ratio, 16 h; activation: stronger effect = higher value. Summed up: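 ME-180 cells stably carrying a beta-lactamase reporter under an NF-kB response element were exposed to compound or DMSO vehicle for 16 hr at 37C, 5% CO2. Pathway activation was read by FRET, since reporter expression disrupts FRET.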

Sequence of Peroxisome proliferator-activated receptor delta (Homo sapiens) (Q03181 whole entry, looked up): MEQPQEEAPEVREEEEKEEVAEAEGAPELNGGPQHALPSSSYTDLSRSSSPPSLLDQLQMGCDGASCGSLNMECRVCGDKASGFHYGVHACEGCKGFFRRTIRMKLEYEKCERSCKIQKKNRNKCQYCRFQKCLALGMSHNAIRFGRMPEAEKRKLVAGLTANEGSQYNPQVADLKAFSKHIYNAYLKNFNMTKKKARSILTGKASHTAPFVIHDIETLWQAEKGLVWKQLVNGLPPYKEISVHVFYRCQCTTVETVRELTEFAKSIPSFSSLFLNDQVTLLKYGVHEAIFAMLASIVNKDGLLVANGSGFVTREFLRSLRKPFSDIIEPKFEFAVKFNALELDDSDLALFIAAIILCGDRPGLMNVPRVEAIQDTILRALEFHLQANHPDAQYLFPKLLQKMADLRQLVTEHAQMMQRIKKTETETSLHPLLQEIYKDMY
Sequence of Thyroid hormone receptor beta (Homo sapiens) (P10828 whole entry, looked up): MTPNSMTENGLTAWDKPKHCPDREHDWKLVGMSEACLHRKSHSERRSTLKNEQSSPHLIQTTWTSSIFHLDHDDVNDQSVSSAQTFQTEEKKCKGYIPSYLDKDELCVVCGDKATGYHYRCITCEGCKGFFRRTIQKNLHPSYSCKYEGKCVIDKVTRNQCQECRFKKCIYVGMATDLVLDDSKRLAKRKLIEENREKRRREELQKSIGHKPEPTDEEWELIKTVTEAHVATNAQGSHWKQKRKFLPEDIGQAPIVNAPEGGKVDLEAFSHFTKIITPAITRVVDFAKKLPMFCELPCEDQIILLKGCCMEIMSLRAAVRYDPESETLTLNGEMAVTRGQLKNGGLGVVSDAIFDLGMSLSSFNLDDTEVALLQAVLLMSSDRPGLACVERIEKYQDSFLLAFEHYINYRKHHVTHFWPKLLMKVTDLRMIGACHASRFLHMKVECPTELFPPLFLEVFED
Sequence of Glucocorticoid receptor (Homo sapiens) (P04150 whole entry, looked up): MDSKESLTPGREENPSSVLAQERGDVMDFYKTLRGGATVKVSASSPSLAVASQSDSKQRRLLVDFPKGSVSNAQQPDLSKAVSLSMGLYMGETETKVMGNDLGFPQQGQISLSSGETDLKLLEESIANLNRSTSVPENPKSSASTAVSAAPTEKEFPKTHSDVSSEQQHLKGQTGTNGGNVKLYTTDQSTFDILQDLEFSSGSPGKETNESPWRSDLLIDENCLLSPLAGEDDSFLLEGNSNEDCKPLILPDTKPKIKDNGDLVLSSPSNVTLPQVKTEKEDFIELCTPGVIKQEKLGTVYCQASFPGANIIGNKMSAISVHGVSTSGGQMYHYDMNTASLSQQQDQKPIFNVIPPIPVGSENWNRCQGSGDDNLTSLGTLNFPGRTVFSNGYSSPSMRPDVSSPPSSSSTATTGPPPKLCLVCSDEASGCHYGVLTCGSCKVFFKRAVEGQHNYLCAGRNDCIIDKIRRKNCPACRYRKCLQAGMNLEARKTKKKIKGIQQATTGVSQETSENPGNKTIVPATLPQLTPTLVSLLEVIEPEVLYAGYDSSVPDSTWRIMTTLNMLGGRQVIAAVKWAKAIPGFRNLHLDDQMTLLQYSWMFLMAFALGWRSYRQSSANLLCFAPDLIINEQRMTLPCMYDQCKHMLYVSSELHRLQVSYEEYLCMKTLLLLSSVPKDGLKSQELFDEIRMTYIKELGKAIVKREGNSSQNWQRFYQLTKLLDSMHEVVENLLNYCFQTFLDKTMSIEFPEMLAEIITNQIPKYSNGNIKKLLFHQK
Sequence of Bile acid receptor (Homo sapiens) (Q96RI1 whole entry, looked up): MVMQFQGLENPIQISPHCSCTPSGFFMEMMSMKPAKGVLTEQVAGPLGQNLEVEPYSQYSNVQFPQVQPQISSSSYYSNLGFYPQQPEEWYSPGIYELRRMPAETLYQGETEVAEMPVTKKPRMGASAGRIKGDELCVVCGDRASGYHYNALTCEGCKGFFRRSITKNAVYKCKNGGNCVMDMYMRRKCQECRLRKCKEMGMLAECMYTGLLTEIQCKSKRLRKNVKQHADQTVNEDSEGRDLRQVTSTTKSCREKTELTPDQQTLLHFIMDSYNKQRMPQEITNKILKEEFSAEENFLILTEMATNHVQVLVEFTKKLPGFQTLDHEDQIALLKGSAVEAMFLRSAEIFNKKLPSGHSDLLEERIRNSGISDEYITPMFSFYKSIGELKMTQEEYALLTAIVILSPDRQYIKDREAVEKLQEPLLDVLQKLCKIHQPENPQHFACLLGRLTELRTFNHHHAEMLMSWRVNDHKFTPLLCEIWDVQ
Sequence of Vitamin D3 receptor (Homo sapiens) (P11473 whole entry, looked up): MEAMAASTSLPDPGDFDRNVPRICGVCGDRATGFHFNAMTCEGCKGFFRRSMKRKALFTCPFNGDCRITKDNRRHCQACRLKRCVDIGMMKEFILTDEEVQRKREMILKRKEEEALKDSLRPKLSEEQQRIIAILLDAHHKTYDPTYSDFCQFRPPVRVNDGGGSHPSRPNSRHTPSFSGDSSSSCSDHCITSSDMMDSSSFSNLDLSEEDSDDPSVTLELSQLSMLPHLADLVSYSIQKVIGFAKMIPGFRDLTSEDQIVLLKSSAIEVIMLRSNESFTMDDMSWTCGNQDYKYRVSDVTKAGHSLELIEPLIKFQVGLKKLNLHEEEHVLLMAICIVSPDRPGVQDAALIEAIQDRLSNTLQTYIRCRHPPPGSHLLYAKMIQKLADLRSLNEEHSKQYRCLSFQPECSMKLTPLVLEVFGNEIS
Sequence of Nuclear receptor subfamily 1 group I member 2 (Rattus norvegicus) (Q9R1A7 whole entry, looked up): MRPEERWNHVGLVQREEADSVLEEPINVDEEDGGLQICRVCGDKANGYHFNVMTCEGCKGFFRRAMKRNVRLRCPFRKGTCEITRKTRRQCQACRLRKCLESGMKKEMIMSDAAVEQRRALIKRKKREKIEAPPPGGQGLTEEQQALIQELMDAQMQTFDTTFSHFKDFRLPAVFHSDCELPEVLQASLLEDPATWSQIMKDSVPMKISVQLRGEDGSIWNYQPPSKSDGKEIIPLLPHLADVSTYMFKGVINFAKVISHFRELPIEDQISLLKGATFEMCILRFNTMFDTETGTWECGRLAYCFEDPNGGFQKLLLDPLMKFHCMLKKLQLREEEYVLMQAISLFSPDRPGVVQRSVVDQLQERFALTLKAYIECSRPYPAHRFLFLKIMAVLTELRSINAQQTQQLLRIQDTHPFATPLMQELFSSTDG
Sequence of Peroxisome proliferator-activated receptor alpha (Homo sapiens) (Q07869 whole entry, looked up): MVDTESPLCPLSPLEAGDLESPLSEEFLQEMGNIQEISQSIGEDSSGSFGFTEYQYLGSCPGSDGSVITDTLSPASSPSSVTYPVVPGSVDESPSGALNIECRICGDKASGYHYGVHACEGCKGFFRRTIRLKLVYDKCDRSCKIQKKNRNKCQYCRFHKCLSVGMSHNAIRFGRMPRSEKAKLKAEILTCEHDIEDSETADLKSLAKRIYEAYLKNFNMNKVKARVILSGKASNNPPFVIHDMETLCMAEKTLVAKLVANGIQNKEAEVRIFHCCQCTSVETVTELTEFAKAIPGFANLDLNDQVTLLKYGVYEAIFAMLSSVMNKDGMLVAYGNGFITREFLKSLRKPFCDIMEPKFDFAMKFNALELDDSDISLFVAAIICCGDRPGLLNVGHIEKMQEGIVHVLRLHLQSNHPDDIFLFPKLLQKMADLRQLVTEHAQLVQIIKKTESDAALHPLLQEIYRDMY
Sequence of Peroxisome proliferator-activated receptor gamma (Homo sapiens) (P37231 whole entry, looked up): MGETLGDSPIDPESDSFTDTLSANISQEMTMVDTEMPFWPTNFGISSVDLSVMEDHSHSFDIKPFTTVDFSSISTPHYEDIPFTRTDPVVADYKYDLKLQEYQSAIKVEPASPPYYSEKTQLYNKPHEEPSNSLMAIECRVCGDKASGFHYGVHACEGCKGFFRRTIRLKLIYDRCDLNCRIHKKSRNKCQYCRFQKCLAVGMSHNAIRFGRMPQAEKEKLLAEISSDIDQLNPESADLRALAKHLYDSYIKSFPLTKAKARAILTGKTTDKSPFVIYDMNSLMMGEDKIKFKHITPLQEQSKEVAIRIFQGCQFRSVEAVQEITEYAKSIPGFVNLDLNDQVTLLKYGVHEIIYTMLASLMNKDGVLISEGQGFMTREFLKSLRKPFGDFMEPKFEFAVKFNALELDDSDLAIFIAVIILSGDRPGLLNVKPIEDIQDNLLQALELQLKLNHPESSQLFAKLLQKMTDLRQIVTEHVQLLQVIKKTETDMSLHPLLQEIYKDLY
Sequence of Retinoic acid receptor RXR-alpha (Homo sapiens) (P19793 whole entry, looked up): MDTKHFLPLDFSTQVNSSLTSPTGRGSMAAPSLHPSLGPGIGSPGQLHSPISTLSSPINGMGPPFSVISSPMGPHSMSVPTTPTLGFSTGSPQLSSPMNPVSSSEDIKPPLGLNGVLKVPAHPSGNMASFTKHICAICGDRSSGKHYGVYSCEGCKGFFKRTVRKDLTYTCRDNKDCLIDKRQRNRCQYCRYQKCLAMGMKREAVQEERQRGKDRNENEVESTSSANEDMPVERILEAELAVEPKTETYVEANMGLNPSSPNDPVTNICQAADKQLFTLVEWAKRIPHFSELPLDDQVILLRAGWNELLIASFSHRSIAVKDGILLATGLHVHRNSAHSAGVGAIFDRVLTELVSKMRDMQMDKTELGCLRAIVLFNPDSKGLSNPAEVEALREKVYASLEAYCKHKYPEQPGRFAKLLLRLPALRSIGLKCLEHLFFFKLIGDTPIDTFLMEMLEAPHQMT

Turning to `CCCCCCCCCCCCN(C)C`, the activation in [1] is 2.94% (inactive); in experiment [2], -15.1% (inactive); in experiment [17], 0.386% (inactive); in [18] it was -2.66% (inactive). Further, the Potency entry in [3], in experiment [6], in experiment [7], in experiment [8], in [9] and in experiment [12] was “inactive” in each case. Besides, the Potency entry in experiment [13], in [16], in experiment [20] and in experiment [23] was “inactive” each time. For the same compound, the call in experiment [4], in experiment [10] and in experiment [25] was inactive. The max response in experiment [5] is -18.8%; in experiment [11] it was -10.4%; in [14], 1.32%; in [19] it was -1.36% (inactive); in experiment [21], -0.69% (inactive); in experiment [22] it was -1.64% (inactive). Moreover, the max response in [24] was -0.417% (inactive). Moreover, in experiment [15], the activity change % (negative = inhibition) was -6.18% (inactive).

As for `CCC[CH2][Sn]([Cl])([Cl])[CH2]CCC`, the activation in experiment [1] was -1.2% (inactive); in experiment [2] it was -12% (inactive); in [27], -3.49% (inactive); in experiment [18] it was -11.4% (inactive). The Potency was 15.8 µM (active) in experiment [3]; 3.98 µM (active) in experiment [6]; 3.98 µM (active) in [26]; 1.93 µM (active) in experiment [16]; 39.8 µM (active) in experiment [22]. For the same compound, the max response is -91.3% in [5], 25.9% in experiment [14], -2.73% (inactive) in [19] and -14.6% (inactive) in [24]. For the same compound, the Potency entry in [13] and in [20] was “inactive” each time.

Take `CC(C)OB(OC(C)C)OC(C)C`: the activation in experiment [1] is -0.77% (inactive).

On to `C=CCOC(=O)CCCCCCCC`, for which the activation in experiment [1] is -1.24% (inactive).
